For one test, the system named is Klebsiella pneumoniae. Conditions: Concentration 32 ug.mL-1;; ASSAY_TEST Inhibition of Bacterial Growth; detection method Absorption (OD600); MEDIA CAMHB; plate type 384well; NBS; CORNING #3640; time 18 hr.
The next test has as its system Candida albicans. Conditions: Concentration 32 ug.mL-1; ASSAY_TEST Inhibition of Fungal Growth; detection method Absorption (OD530).
The subject of a further test is Cryptococcus neoformans. Conditions: Concentration 32 ug.mL-1; ASSAY_TEST Inhibition of Fungal Growth; detection method Resazurin; Absorption (OD600-OD570); plate type 384well; NBS; CORNING #3640.

Entries with a potency or affinity are not part of this list.

With `Cc1cc(C)c(NC(=O)Cn2nc3c(SCc4ccc(Cl)cc4)nccn3c2=O)c(C)c1`, the Inhibition was 8.66% in the test with Klebsiella pneumoniae, 25.19% with Candida albicans and -17.24% in the test on Cryptococcus neoformans.

Take `CCc1ccc(N(Cc2ccccc2)S(=O)(=O)c2cccn3c(CC)nnc23)cc1`: the Inhibition with Klebsiella pneumoniae is on record as 8.89%; in the test with Candida albicans, 13.04%; with Cryptococcus neoformans, -8.52%.

Regarding `CCOc1ccc(-n2ccn3c(SCC(=O)Nc4ccc(C)cc4)nnc3c2=O)cc1`, the Inhibition was 16.35% in the test on Klebsiella pneumoniae, 4.07% in the test on Candida albicans and -19.05% with Cryptococcus neoformans.

Regarding `CCCCOc1ccc(-c2cc3c4nnc(SCC(=O)Nc5ccc(OC)cc5)n4ccn3n2)cc1`, the figures for the Inhibition in the test on Klebsiella pneumoniae, with Candida albicans and in the test on Cryptococcus neoformans were 6.75%, 3.4% and -13.28%, respectively.

As to `COC(=O)c1ccc(NC(=O)Cn2nc3c(Oc4ccccc4)nccn3c2=O)cc1`, the values for the Inhibition in the test with Klebsiella pneumoniae, in the test with Candida albicans and with Cryptococcus neoformans were -0.72%, 3.86% and -10.09%, respectively.

The record behind these values is ChEMBL document CHEMBL4513146, “CO-ADD screening of Karazin Kharkiv National University (Ukraine) compounds”.
